Source: PubChem BioAssay
In the library only some 3% were active in any assay of this set; here they are far more common.
12-LOX inh: inhibitors of human 12S-lipoxygenase ALOX12; AID 1671190; Potency, µM (series often up to 108 µM), inactives show at the top dose activity change, negative = inhibition, hits mostly inhibitors; purified 12hLO, xylenol orange hydroperoxide absorbance; 580,000 tested, 1.1% active; active = well fitted inhibition curve with a large enough effect; inconclusive = small, poorly fitted or top-dose-only effect, or another doubt; inactive = no such curve, though single readings can be large or run the other way; note: potency is the fitted concentration of half-maximal effect; % is set by controls: 0 for no effect and ±100 for the full control effect
Target sequence (P18054 whole entry, looked up): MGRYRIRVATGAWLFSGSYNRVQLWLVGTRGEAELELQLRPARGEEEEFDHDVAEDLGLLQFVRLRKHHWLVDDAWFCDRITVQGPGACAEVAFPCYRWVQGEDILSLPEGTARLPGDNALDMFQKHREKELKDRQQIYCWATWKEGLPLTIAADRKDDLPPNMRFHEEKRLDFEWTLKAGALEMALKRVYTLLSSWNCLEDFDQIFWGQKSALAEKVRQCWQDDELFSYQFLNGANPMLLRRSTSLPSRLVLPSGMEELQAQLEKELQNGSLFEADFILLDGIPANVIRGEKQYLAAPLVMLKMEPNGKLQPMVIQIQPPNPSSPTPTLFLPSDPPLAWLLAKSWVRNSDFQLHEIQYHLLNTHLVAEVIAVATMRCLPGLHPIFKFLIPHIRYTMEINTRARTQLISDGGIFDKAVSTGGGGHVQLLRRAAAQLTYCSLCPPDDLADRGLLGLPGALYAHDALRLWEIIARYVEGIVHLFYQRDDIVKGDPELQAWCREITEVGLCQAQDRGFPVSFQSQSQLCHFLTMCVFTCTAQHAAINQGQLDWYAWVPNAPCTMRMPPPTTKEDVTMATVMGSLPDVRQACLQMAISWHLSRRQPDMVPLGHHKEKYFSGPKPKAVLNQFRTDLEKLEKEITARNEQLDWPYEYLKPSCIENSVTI
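Purified human 12hLO (150 nM final) in 25 mM Hepes, 0.01% Triton X-100, pH 7.0 was preincubated 15 min at room temperature with compound. Then 40 uM arachidonic acid was added, 30 min. Hydroperoxide was read by Fe-XO absorbance ratio 573/405 nm.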
BCR signal inh: inhibitors of chronic active B-cell receptor signaling. ABC-DLBCL IkBa-CBG/CBR reporter, luminescence ratio, 4 h. Potency, µM (highest dose often 46.1 µM), for the others: at the top dose activity change, negative = inhibition, actives largely listed as inhibitors. 340,000 tested, 0.05% active. AID 493014; active = well fitted inhibition curve with a large enough effect in the signal ratio, with a control signal flat, not every such curve was filed as active; inconclusive = small, poorly fitted or top-dose-only effect, or effect the other way, or a change in a side signal; the % refers to the signal ratio;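 note: potency is the fitted concentration of half-maximal effect; plate controls were basal doxycycline-induced cells for no effect and cells given 10 µM MG132 for full effect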
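Compounds up to 46 uM were incubated four hours with TMD8 cells whose green CBG68 luciferase is fused to IkappaBalpha; red CBR luminescence normalised the signal, and concentration-effect curves were fitted to fusion, red and ratio data.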
KCNH2 3.1 block: inhibitors of human KCNH2 3.1 potassium channel isoform; U2OS KCNH2 3.1, thallium flux FluxOr; hits give low values; activity change, % (tested at about 1.8 µM); 340,000 tested, 0.95% active; AID 720553;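 active = maximum activity change below -70%; inconclusive = maximum activity change from -70% to -50%; inactive = maximum activity change above -50%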;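 note: thallium influx rate constant from kinetic fluorescence after stimulation buffer; % is set by controls: 0 for no effect and ±100 for the full control effect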
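We transduce U2OS cells with the mutant 3.1 virus, culture them overnight, load FluxOr with Red40 quencher for 45 min, then add stimulation buffer and read kinetically for 2 min to derive a normalized rate constant.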
LDHA block: LDHA (human) enzyme inhibition. purified LDHA, NADH/diaphorase-resazurin fluorescence; hits give low values. P00338. 480,000 tested, 0.15% active. activity change, % (values are at about 110 or 230 µM); in the data active = activity change below about -30%; inconclusive = mostly about -25% to -30%;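 note: plate controls were DMSO wells for no effect and wells without enzyme for full effect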
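Human LDH5 at 2 nM final in Tris HCl pH 7.4 with 0.06 mM NADH and 0.2 mM pyruvate, reacted 5 minutes at room temperature. Remaining NADH coupled via diaphorase/resazurin; resorufin fluorescence read at 0 and 20 minutes, normalized to enzyme-free and DMSO wells.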
KCNH2 WT inh: blocks the wildtype human KCNH2 potassium channel; Q12809; U2OS, BacMam KCNH2, thallium flux FluxOr; hits give low values; activity change, % at 1.84 µM; 340,000 tested, 0.37% active;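 active = maximum activity change below -70%; inconclusive = maximum activity change between -70% and -50%; inactive = maximum activity change above -50%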; note: % is set by controls: 0 for no effect and ±100 for the full control effect
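U2OS cells transduced with wild-type KCNH2 virus are loaded with FluxOr dye for 45 min, and thallium flux is measured in kinetic reads before and after stimulation buffer. Rate constants are normalized to DMSO controls.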
ClpP mod: qHTS Assay for Activators of ClpP | ATP-dependent Clp protease proteolytic subunit (Bacillus subtilis (strain 168)), P80244 | Potency, µM (series often up to 57.5 µM), for the others: top-dose activity change, negative = active | purified B. subtilis ClpP, FRET peptide cleavage, 20 min | 340,000 tested, 1.9% active; active = well fitted falling curve with a large enough effect; inconclusive = small, poorly fitted or top-dose-only effect; inactive = no such curve, though single readings can be large or run the other way; note: potency is the fitted concentration of half-maximal effect; the source files actives as falling curves though it sought activators and does not explain the sign; nearly all actives have a fitted effect of over 65% in size
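ClpP 10 microg/mL final, pH 8 Tris/KCl buffer with BSA, glycerol, Tween-20; compound pinned in; FRET-FV substrate; RT 20 min; Ex320/Em430; ΔFRET vs ADEP 5.8 microM, DMSO, no enzyme.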
* = called active by the depositor; u = inconclusive; x = no result given.

SMILES	12-LOX inh	BCR signal inh	KCNH2 3.1 block	LDHA block	KCNH2 WT inh	ClpP mod
CCc1nnc(NS(=O)(=O)c2ccc(NC(=S)NC(=O)c3ccc(OC)c(OC)c3)cc2)s1	8.9µM*	7%	-8	-12	x	2%
COc1ccc(S(=O)(=O)Nc2ccccc2C(=O)Nc2nc(-c3ccc(F)cc3)cs2)cc1OC	-18%	u	-20	-15	-6	16µM*
O=C(CCSCCc1ccccn1)Nc1cccc(Cl)c1	u	x	x	6	x	x
CC(Cc1ccco1)NC(=O)CCc1nc(C(C)(C)C)no1 (stereo not drawn)	u	x	x	-7	x	x
c1ccc(-c2sc3ccccc3c2-c2ccc(OCCN3CCCC3)cc2)cc1	-1%	u	-21	4	17	u
O=C(NCc1ccc2c(c1)OCCO2)N1CCN(S(=O)(=O)c2cccc(Cl)c2Cl)CC1	u	x	x	3	x	x
Cc1cc(-c2ccc(Cl)cc2)n2nc(N)nc2n1	0%	2%	-2	-2	-1	18µM*
COc1cc(C(=O)NC(=S)Nc2ccc(Cc3ccncc3)cc2)cc(OC)c1OC	0%	u	4	-3	-4	2%
COc1ccc(OCc2cc(C(=O)NC(C)Cc3cnccn3)no2)c(Cl)c1 (stereo not drawn)	-1%	-9%	-1	1	-3	0%
CC(C)c1ccccc1NC(=O)c1cccs1	u	x	x	4	x	x
Cc1ccc(C2C3=C(CCCC3=O)Nc3[nH]n(-c4ccccc4)c(=O)c32)cc1 (stereo not drawn)	u	x	x	-11	x	x
O=C(C1CC(=O)N(c2ccccc2)C1)N1CCCCCC1 (stereo not drawn)	0%	2%	19	-1	7	0%
Cn1cc(C(=O)NCCc2noc(-c3ccncc3)n2)cn1	22%	x	x	x	x	x
COc1ccc(CCNC(=O)c2c(Cl)ccc(Cl)c2OC)cc1OC	-2%	u	-96*	-4	-1	x
CCCCc1c(C)[nH]c2nc3ccccc3n2c1=O	10%	8%	9	7	4	2%
COc1ccccc1C1CN(c2ccccc2)N=C1c1cccs1 (stereo not drawn)	6.3µM*	12%	-4	-2	-2	u
S=C(Nc1ccccc1)Nc1nc2ccccc2n1CCOc1ccc(Cl)cc1	8.9µM*	u	-17	-1	52	2%
Cc1cc(-c2ccc([N+](=O)[O-])cc2)nc2ccccc12	u	u	3	-9	-20	x
CC(C)CCC1=NC2(CCN(C(=O)C3CC34CCCC4)CC2)C(=O)N1 (stereo not drawn)	-1%	x	x	x	x	x
CCCN1CCN(C(=O)Cn2nc(C)n3c(cc4c(OC)cccc43)c2=O)CC1	20%	x	-3	-5	1	x
O=C(CCc1ccccc1)NNC(=O)COc1ccccc1	25%	5%	-100*	-4	7	0%
O=C(O)Cc1sc(-c2ccccc2)nc1-c1ccccc1	12%	8%	1	0	2	32µM*
Cc1c(C(=O)NCc2ccccc2Cl)sc2nc[nH]c(=O)c12	-13%	x	x	-1	x	40µM*
O=C(N/N=C/c1ccccn1)c1cc(-c2ccc3ccccc3c2)n[nH]1	-19%	u	-8	-34*	-29	22µM*
CCOC(=O)c1cc(-c2ccccc2)sc1NC(=O)C(C)C	-17%	4%	-7	-6	2	-6%
SMILES	12-LOX inh	BCR signal inh	KCNH2 3.1 block	LDHA block	KCNH2 WT inh	ClpP mod
CCc1ccc(-c2cc(C(=O)NCc3ccco3)c3ccccc3n2)cc1	14µM*	x	x	-7	x	x
COc1ccc(/C=N/NC(=O)c2ccncc2)cc1CN1CCN(c2ccc(F)cc2)CC1	12%	-17%	-90*	-1	18	1%
Nc1nc(Nc2ccccc2)nc(N2CCOCC2)c1[N+](=O)[O-]	13%	0%	4	-9	14	16µM*
Cc1nnc(SCc2ccc(Cl)cc2)nc1/C=C/N(C)C	40µM*	3%	-30	0	-1	1%
CCCc1c(C)nc2ncnn2c1Nc1ccc(C)c(C)c1	-12%	x	x	2	x	x
COc1cc2c(cc1OC)C(CC#N)=NC(C)(C)C2	x	16µM*	x	-8	-6	-3%
COc1cc(/C=C(/C#N)c2ccc(C(F)(F)F)cn2)cc(OC)c1O	u	x	x	7	x	x
COc1ccc(OC)c(CNC(=O)c2c(-c3ccc(C)cc3)nnc3ccccc23)c1	38%	x	x	-18	x	x
CC(Oc1ccc2c(-c3ccccc3)cc(=O)oc2c1)C(=O)O (stereo not drawn)	-20%	u	8	-4	-23	-12%
CC(C)Sc1nc(NCc2ccco2)c2c3c(sc2n1)COC(C)(C)C3	u	5%	-5	7	11	28µM*
COc1ccc(-c2cc(C(=O)N3CC(C)CC(C)C3)c3ccccc3n2)cc1 (stereo not drawn)	u	-5%	-7	0	-5	28µM*
CC(C)(C)C(=O)N1CCN(CCNc2cc(=O)oc3ccccc23)CC1	3%	x	x	-10	x	x
CNCC[C@@H](Oc1ccc(C(F)(F)F)cc1)c1ccccc1	u	u	-92*	-6	x	3%
O=C(NC(=S)Nc1cccc(O)c1)C12CC3CC(CC(C3)C1)C2	22µM*	x	3	-2	-8	-3%
COc1ccc(OC)c(C2C(C#N)=C(N)Oc3c2c(C)nn3-c2cccc(Cl)c2)c1 (stereo not drawn)	u	u	-94*	-8	4	-1%
COC(=O)/C(C#N)=C/c1c(-c2ccccc2)nc2n1CCS2	0%	3%	-12	-5	-2	x
CCN1CCN(c2oc(-c3cccs3)nc2C#N)CC1	-19%	x	x	-31*	x	x
COc1ccc(Nc2nc(-c3ccc4c(c3)NC(=O)CO4)cs2)cc1	u	-5%	0	12	-9	x
CCCCCCn1c(N2CCOCC2)nc2c1c(=O)[nH]c(=O)n2C	21%	x	x	5	x	x
CCOc1ccc(N(CC)C(=O)C(=O)c2c[nH]c3ccccc23)cc1	-31%	x	x	1	x	x
CCc1ccc(OCC(=O)Nc2ccc(-c3nc4ccccc4o3)c(O)c2)cc1	17%	1%	4	0	-1	-29%
NC(=S)N/N=C/c1cccc(/C=N/NC(N)=S)c1	u	-2%	-128*	-6	-3	x
